Source: PubChem BioAssay
IL-1B inflam inh: qHTS for Inhibitors of Inflammasome Signaling: IL-1-beta AlphaLISA Primary Screen | THP-1 LPS/ATP IL-1B secretion, AlphaLISA, 16 h; hits give low values | activity change, % at 57.5 µM | hit rate 4.7% among 360,000; in the data active = activity change below about -50%; inconclusive = mostly about -30% to -49%; also: % is scaled to controls: 0 for no effect and ±100 for the full control effect
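THP-1 cells pretreated 1 hr with compounds (up to 57.5 uM final), then stimulated with LPS (250 ng/mL final) plus ATP (1.25 mM final); secreted IL-1B measured by AlphaLISA after 16 hr, decreased signal indicating inhibition.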
TGFb inhibitor: qHTS for Inhibitors of TGF-b. AID 588855, 2011. HepG2 CAGA-GFP TGF-b/SMAD3 reporter, GFP fluorescence, 18 h; TGF-beta stimulated, 500 pg/mL final. hit rate 1.2% among 410,000. Potency, µM (top dose mostly 46.1 µM), for inactives: at the highest dose activity, negative = inhibition, most hits filed as inhibitors; also: potency is read from the fitted curve at half-maximal effect; % is scaled to controls: 0 for no effect and ±100 for the full control effect; nearly all actives have a fitted effect of over 65% in size
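First, reporter cells (HEPG2 CAGA-GFP) rested 2 h at 37 degrees C. Next, compounds were pinned in and TGF-beta added to 500 pg/mL final. After 18 h, GFP was imaged per cell and summed per well.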
HepG2 tox: qHTS for Inhibitors of TGF-b: Cytotox Counterscreen; HepG2 CAGA-GFP viability, ATP luminescence, 18 h; Potency, µM (series often up to 46.1 µM), for inactives: at the highest dose activity change, negative = cytotoxicity, hits mostly cytotoxic; hit rate 0.76% among 410,000; AID 588856, 2011; also: potency is read from the fitted curve at half-maximal effect
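HepG2 CAGA-GFP cells (1000/well, DMEM with 1% FBS) received compound, then TGF-beta at 500 pg/mL final, and were incubated 18 hours at 37 degrees C. Viability was read by CellTiter-Glo luminescence. Media-only wells were set as complete cell-killing and DMSO as no toxicity.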
DT40 TDP1 CPT: qHTS for Inhibitors of human tyrosyl-DNA phosphodiesterase 1 (TDP1): qHTS in cells in presence of CPT; chicken DT40 Tdp1-/-;hTDP1 cells + 20 nM CPT, ATP luminescence, 48 h; Potency, µM (top dose mostly 46.2 µM), without a hit: top-dose activity change, negative = growth inhibition, most hits filed as inhibitors; hit rate 12% among 420,000; AID 686979, 2013; also: potency is read from the fitted curve at half-maximal effect; % is scaled to controls: 0 for no effect and ±100 for the full control effect; nearly all actives have a fitted effect of over 55% in size
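Cell growth measured by CellTiter-Glo luminescence after a minimum 48 h, 37 C compound exposure with 20 nM CPT in Tdp1-knockout DT40 cells stably expressing hTDP1, seeded 400/well; qHTS titration format.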
DT40 TDP1 no CPT: qHTS for Inhibitors of human tyrosyl-DNA phosphodiesterase 1 (TDP1): qHTS in cells in absence of CPT; DT40 Tdp1-/- hTDP1 cells, no CPT, ATP luminescence, 48 h; AID 686978, 2013; Potency, µM (top dose mostly 46.2 µM), inactives show at the highest dose activity change, negative = growth inhibition, actives largely listed as inhibitors; hit rate 15% among 420,000; also: potency is read from the fitted curve at half-maximal effect; % is scaled to controls: 0 for no effect and ±100 for the full control effect; nearly all actives have a fitted effect of over 55% in size
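Chicken DT40 Tdp1-/- cells complemented with human TDP1, screened without camptothecin (DMSO vehicle only), 400 cells/well. Compounds pin-transferred, cells incubated at 37 °C for at least 48 hr. Growth read as ATP-dependent luminescence (CellTiter-Glo, 30 min at RT).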
TDP1 inh: qHTS Assay for Inhibitors of Tyrosyl-DNA Phosphodiesterase (TDP1) | Tyrosyl-DNA phosphodiesterase 1 (Homo sapiens), Q9NUW8 | recombinant TDP1, AlphaScreen DNA substrate cleavage | Potency, µM (highest dose often 130 µM), for inactives: top-dose activity change, negative = inhibition, hits mostly inhibitors | hit rate 0.28% among 350,000 | AID 485290, 2010; also: potency is read from the fitted curve at half-maximal effect; % is scaled to controls: 0 for no effect and ±100 for the full control effect; nearly all actives have a fitted effect of over 40% in size
Target sequence (Q9NUW8 whole entry, looked up): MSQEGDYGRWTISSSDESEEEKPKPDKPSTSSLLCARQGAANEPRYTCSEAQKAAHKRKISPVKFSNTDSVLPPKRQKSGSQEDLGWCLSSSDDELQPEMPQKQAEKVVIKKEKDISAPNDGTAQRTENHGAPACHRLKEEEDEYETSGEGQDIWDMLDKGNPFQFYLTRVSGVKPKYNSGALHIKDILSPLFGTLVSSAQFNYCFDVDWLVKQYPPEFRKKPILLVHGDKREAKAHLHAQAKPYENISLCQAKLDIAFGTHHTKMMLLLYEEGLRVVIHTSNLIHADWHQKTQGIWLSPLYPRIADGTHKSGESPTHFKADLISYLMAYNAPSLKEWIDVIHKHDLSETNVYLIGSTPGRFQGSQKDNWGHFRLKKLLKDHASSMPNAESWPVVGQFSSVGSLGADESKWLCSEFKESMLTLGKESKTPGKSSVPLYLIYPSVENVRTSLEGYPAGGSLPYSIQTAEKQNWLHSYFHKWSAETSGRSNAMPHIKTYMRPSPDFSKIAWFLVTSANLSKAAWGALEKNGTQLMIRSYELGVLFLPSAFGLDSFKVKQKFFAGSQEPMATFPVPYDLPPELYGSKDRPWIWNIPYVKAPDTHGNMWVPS
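Steps: enzyme plus compound, 15 min RT; add biotin/phosphotyrosine-FITC oligonucleotide (15 nM final), react 5 min; add donor/acceptor beads (10 ug/ml final), 10 min; read AlphaScreen. Tdp1 at 1 nM final.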
* marks the source's active call; other numbers are inactive results; ? = inconclusive; / = no result shown; [ ] = dose if it differs, or a comment. Only some compounds are listed: those with a hit (about 18% of all), similar ones and a draw of the others. Unless noted, calls follow the shape of the dose curve; as a rule, active = well fitted curve in the direction sought with a large enough effect; inconclusive = small, poorly fitted or top-dose-only effect, or another doubt; inactive = no such curve, though single readings can be large; an effect the other way counts as inactive or inconclusive.

SMILES | IL-1B inflam inh | TGFb inhibitor | HepG2 tox | DT40 TDP1 CPT | DT40 TDP1 no CPT | TDP1 inh
OC(Cc1ccc2ccccc2n1)c1ccccc1 (centres undefined) | / | 2.1% | -9.4% | -0.3% | ? | /
COC(=O)c1ccc2nc(-c3ccccc3)c(Cc3ccccc3C(F)(F)F)n2c1 | 16.6 | / | / | 0.1% | -17.0% | /
CN(C1CCCCC1)S(=O)(=O)Cc1ccccc1 | -1.2 | 12.6% | 9.3% | -24.4% | ? | 0.0%
COc1cc(/C=C2\SC(=O)N(CC(=O)Nc3cccc(C)c3)C2=O)cc([N+](=O)[O-])c1O | -26.0 | -2.6% | -11.7% | ? | ? | 0.0%
N#Cc1c(-c2ccc(Cl)cc2)n(O)c2ccccc12 | -54.3* | ? | -53.3% | 3.26µM* | 3.26µM* | /
C[C@@H]1CCCCO[C@@H](CN(C)Cc2ccc(Cl)c(Cl)c2)[C@@H](C)CN([C@H](C)CO)C(=O)c2cc(NC(=O)Nc3ccccc3)ccc2O1 | ? | ? | -10.1% | 23.1µM* | 20.6µM* | /
CC1(C(=O)NS(=O)(=O)c2ccc(Br)cc2)CCN1C(=O)Cc1cccs1 (centres undefined) | 2.2 | ? | 4.0% | 3.1% | -19.2% | /
COc1ccc2[nH]cc(CCNc3nc(-c4ccccc4CN(C)C)nc4ccccc34)c2c1 | / | / | / | 20.6µM* | 20.6µM* | 19.2%[56.1 µM]
Cc1ccc(C(=O)CC(=O)c2cccc(F)c2)c(O)c1 | 62.1 | -5.1% | -30.1% | 7.31µM* | 6.51µM* | 7.9%
COc1ccc(CNC(=O)Nc2nc(C(N)Cc3ccc(F)cc3)cs2)cc1 (centres undefined) | ? | ? | -96.1% | ? | 16.4µM* | /
Cc1cc(OCCCn2ccnc2)ccc1C(C)C | -20.7 | 3.2% | -16.7% | ? | 20.6µM* | 2.6%
S=C(N/N=C/c1ccc(Br)cc1)N1CCCCC1 | -7.7 | -19.3% | -2.2% | 1.16µM* | ? | 4.8%
C[C@@]12CCC=C[C@H]1[C@H](c1ccc(C(F)(F)F)cc1)N(Cc1ccccc1)C2=O | 41.0 | ? | -29.6% | ? | 16.4µM* | -1.2%
Cc1sc2ncnc(N/N=C/c3cccc(O)c3)c2c1C | -19.5 | ? | -27.0% | 2.2% | -22.0% | 6.8%
CCN(CC(=O)Nc1ccc(NC(C)=O)cc1)C(=O)CCCSc1nc2ccccc2[nH]1 | 49.3 | -2.9% | -5.2% | -1.1% | -7.8% | /
O=S(=O)(c1cccs1)N1CN(Cc2ccco2)c2nc3ccccc3nc21 | -18.6 | 0.0% | -3.1% | ? | 13µM* | 8.2%
CCn1c(=O)c2sccc2n2c(CCCC(=O)NCCc3ccc(S(N)(=O)=O)cc3)nnc12 | -14.8 | -5.4% | -5.5% | 2.9% | 0.9% | 1.2%
CCCCC(=O)Oc1ccccc1C(=O)O | / | / | / | -5.0% | -14.1% | 4.9%
CC(=O)c1cccc(CN(C)CC2CCCN(CCc3ccccc3C)C2)c1 (centres undefined) | -11.6 | -6.4% | -53.9% | 16.4µM* | ? | /
COc1ccc(C(=O)N2CCCC(c3cc(C(=O)NCc4cccnc4)no3)C2)cc1 (centres undefined) | 12.5 | 1.0% | -9.8% | ? | ? | /
O=C(NC(c1ccc(-c2ccccc2)cc1)c1cnccn1)C1CCN(Cc2cccc(C(F)(F)F)c2)CC1 (centres undefined) | -63.1* | ? | -100.8% | 25.9µM* | 18.4µM* | /
Cc1nn(C)cc1CN(C)Cc1ccc(OCC(O)CN2CCCCC2)cc1 (centres undefined) | -13.7 | -1.0% | -12.5% | -20.0% | 12.9% | -2.4%
FC(F)(F)c1ccnc(NCc2ccco2)n1 | 0.9 | 38.8% | 17.8% | -3.1% | 11.9% | 3.9%
COc1cccc(/C=C(/C(=O)OCC(N)=O)c2ccccc2)c1 | -15.9 | -3.5% | 0.7% | -2.0% | -26.2% | 2.7%
CCCN(CCC)C(=O)c1oc2ccccc2c1NC(=O)Cc1cccc(OC)c1 | 1.2 | -7.6% | -2.5% | ? | ? | /
SMILES | IL-1B inflam inh | TGFb inhibitor | HepG2 tox | DT40 TDP1 CPT | DT40 TDP1 no CPT | TDP1 inh
c1cc(N2CCCCC2)nc(N2CCCCC2)n1 | 13.1 | 9.7% | -15.8% | -26.5% | ? | /
c1ccn(-c2ccc(-c3ccn[nH]3)cc2)c1 | 3.9 | 10.3% | 18.9% | 2.0% | 4.2% | 8.8%
O=C(NCc1ccccc1)C(c1ccc(-c2ccccc2)cc1)N1CCN(c2ccccc2F)CC1 (centres undefined) | -7.8 | / | / | 18.4µM* | ? | /
CCOC(=O)c1cnc(-n2nc(C)cc2C)nc1Nc1ccc(C)cc1 | 0.0 | 1.8% | 3.8% | 4.61µM* | 5.17µM* | 2.1%
O=C(c1ccc(S(=O)(=O)N2CCCC2)cc1)N1CCCCCC1 | -0.5 | -21.9% | -0.2% | -25.0% | 21.2% | 3.6%
COc1ccc(-c2oc3ncnc(NCCN4CCOCC4)c3c2-c2ccc(OC)cc2)cc1 | 18.0 | ? | -38.0% | ? | 14.6µM* | 1.0%
COc1cccc(C(O)c2nc(-c3cccc(C(C)C)c3)cs2)c1 (centres undefined) | 0.0 | ? | -45.2% | ? | ? | /
O=C(NCCN1CCN(Cc2ccccc2)CC1)c1ccc(CS(=O)(=O)c2c(Cl)cccc2Cl)o1 | 9.3 | -14.2% | -31.0% | ? | ? | /
CCCc1nnc(NC(=O)CCS(=O)(=O)c2ccccc2)s1 | -58.3* | -18.9% | 11.6% | 2.31µM* | 5.17µM* | -13.1%
CCOc1cc2nc(-c3ccc(OC)c(OC)c3)nc(NCCCN3CCOCC3)c2cc1OC | -60.4* | 4.9% | -15.6% | ? | 20.6µM* | 1.5%
COc1ccc(Cn2c(SCc3ccc(C(=O)NCc4ccc(C)cc4)cc3)nc3cccnc32)cc1 | / | ? | -18.6% | ? | ? | 0.0%
CCOc1ccccc1N1CC(O)=C(c2nc3ccccc3s2)C1=N | 12.7 | -24.7% | -5.1% | 3.26µM* | 4.11µM* | 10.0%
